The source made the active and inactive calls. Rule for the calls: active = hit-call score of the fitted dose curve at least 0.9, where 1 is the maximum; inactive = score below 0.9.
The compounds below were run on Nuclear factor NF-kappa-B p105 subunit (Homo sapiens) (UniProt P19838) (assay: LTEA_HepaRG_NFKB1: Life Technologies and Expression Analysis (LTEA) Assay for Nuclear Factor Kappa B Subunit 1 (NFKB1) using HepaRG (AID 2283521;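 for outcome: TaqMan qRT-PCR transcript normalised to ACTB GAPDH and POLR2A housekeeping genes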)). Details: mRNA level, 48 h; actives raise or lower the signal.
Procedure: LTEA_HepaRG is a cell based, multiplexed-readout assay that uses HepaRG, a human liver cell line, with measurements taken at 48 hours after chemical dosing on a 96-well plate.LTEA_HepaRG_NFKB1 is one of 102 assay component(s) measured in the LTEA HepaRG cell culture assay. It is a marker of Cell proliferation, survival, death.Data from the assay component LTEA_HepaRG_NFKB1 was analyzed into 1 endpoint. This assay endpoint, LTEA_HepaRG_NFKB1, was analyzed with bidirectional fitting relative to DMSO as the negative control and baseline of activity. Using a type of inducible reporter, measures of mRNA induction for gain or loss-of-signal activity can be used to understand regulation of transcription factor activity. To generalize the intended target to other relatable targets, this assay endpoint is annotated to the dna binding intended target family, where the subfamily is NF-kappa B.
A total of 1060 chemcials from the ToxCast library were tested in eight-point concentration-response experiments. Cell culture and cytotoxicity assays were conducted at Thermo Fisher Scientific's Custom Services facility (Madison, WI). A single lot of human HepaRG cells (Thermo Fisher Scientific, Frederick, MD) was used for the cell culture experiments. 96-well format collagen type I coated plates of human HepaRG cells were prepared using established methods. Briefly, cryopreserved HepaRG cells were thawed, plated at a density of approximately 100,000 cells/well in HepaRG Thaw, Plate, and General Purpose media (HPRG770, Thermo Fisher Scientific), and incubated for 48 hours. 0.5% DMSO was selected as vehicle control to balance the requisite need of DMSO in HepaRG cultures to maintain differentiation (for example, baseline metabolism, proportions of hepatocytes vs. cholangiocytes), while enabling further hepatic receptor pathway activation (for example, PXR and CAR) in response to chemical exposure. 48 hours after plating, the culture medium was replaced with HepaRG Serum-Free Incudtion Media. Cells were exposed to each test chemical in duplicate and maintained in CO2 incubators for another 48 hours. Chemical plates were thawed to room temperature and 200x concentrations of treatment groups were prepared. 8-point conentration-reponse curves were made with the highest exposure at 100 uM, followed by half-log dilutions, all in 0.5% DMSO. Each test plate contained variouse controls, induction positive controls (1mM phenobarbital), cytotoxicity positive controls ([…] aflatoxin B1), vehicle controls (0.5% DMSO), and total lysis controls (0.5% DMSO). Cell morphology images were taken using an Essen IncuCyte FLR automated microscope, with six 96-well plates imaged in about 24 minutes. Images were captured and exported and JPEG files. Spent culture media was transfered to black-well plates for the LDH assay, and remaining media was sorted at -80 C for later use. Cells were treated with RLT buffer and frozen until shipped for gene expression analysis. Total RNA was isolated from the cell suspension in 75 uL of Buffer RLT (Qiagen, Germantown, MD 20874) by Quintiles/Expression Analysis (Durham, NC) using a custom isolation procedure. Total RNA from each plate well was transferred to a preamplification plate. Fluidigm's 96.96 Dynamic ArrayTM (Fluidigm, Amsterdam, the Netherlands) technology was used for gene expression analyses by quantitative reverse transcription polymerase chain reaction (qRT-PCR, performed by Quintiles/Expression Analysis, Durham, NC)89. Standard TaqManTM Assays (Applied Biosystems/ThermoFisher Scientific, Foster City, CA) were used to assess the expression of 93 genes selected based on their selectivity and sensitivity to important hepatic receptors known to be modulated by environmental chemicals; importance in human hepatocyte functionality; and hepatotoxicity. […]

Sequence of Nuclear factor NF-kappa-B p105 subunit (Homo sapiens) (P19838 whole entry, looked up): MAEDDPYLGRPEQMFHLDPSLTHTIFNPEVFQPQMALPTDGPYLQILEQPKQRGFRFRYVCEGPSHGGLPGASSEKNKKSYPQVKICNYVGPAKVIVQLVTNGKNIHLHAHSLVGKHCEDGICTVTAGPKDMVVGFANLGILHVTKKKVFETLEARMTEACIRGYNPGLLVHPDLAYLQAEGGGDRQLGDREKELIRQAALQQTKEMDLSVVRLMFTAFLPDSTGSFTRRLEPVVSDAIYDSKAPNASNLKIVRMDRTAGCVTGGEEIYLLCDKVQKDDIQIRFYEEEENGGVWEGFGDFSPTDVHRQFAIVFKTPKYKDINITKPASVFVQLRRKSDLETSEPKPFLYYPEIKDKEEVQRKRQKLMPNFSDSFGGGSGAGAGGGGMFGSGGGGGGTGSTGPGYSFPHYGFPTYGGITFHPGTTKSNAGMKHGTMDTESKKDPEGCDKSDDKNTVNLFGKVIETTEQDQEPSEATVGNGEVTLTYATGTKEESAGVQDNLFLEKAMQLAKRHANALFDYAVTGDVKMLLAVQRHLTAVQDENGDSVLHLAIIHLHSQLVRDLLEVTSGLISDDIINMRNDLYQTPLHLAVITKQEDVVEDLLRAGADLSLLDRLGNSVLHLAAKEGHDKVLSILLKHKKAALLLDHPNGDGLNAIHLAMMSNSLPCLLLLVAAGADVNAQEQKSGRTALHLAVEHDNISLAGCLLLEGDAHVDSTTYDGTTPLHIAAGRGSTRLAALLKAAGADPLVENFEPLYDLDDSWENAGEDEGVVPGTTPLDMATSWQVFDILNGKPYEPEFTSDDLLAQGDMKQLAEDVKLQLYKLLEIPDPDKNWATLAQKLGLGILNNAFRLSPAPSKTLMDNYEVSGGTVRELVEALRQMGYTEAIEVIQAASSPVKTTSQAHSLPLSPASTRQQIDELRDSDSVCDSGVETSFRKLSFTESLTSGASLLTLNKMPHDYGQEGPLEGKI

Row | SMILES | outcome | AC50
1 | CCNc1nc(NC(C)C)nc(SC)n1 | inactive | –
2 | CN(C)CCO | inactive | –
3 | NS(=O)(=O)C(F)(F)C(F)(F)C(F)(F)C(F)(F)C(F)(F)C(F)(F)C(F)(F)C(F)(F)F | – | 2.4 µM (active)
4 | Clc1ccc(C(c2ccccc2Cl)C(Cl)(Cl)Cl)cc1 (stereo not given) | inactive | –
5 | CCC(C)(c1ccc(O)cc1)c1ccc(O)cc1 | inactive | –
6 | Nn1cnnc1 | inactive | –
7 | CC(c1ccc(O)cc1)(c1ccc(O)cc1)c1ccc(O)cc1 | inactive | –
8 | CCCCCCCCCc1ccc(O)cc1 | inactive | –
9 | O=C(O)C(F)(F)C(F)(F)C(F)(F)C(F)(F)C(F)(F)C(F)(F)C(F)(F)C(F)(F)C(F)(F)F | inactive | –
10 | c1cc2ccc3cccc4ccc(c1)c2c34 | inactive | –
11 | C1CC2OC2CC1C1CO1 (stereo not given) | inactive | –
12 | Cc1cccc([N+](=O)[O-])c1 | inactive | –
13 | CC(C)(c1ccccc1)c1ccc(O)cc1 | inactive | –
14 | ClC1=C(Cl)[C@]2(Cl)[C@@H]3[C@@H](Cl)[C@H]4O[C@H]4[C@@H]3C1(Cl)C2(Cl)Cl | inactive | –
15 | CCC(C)(CC)c1cc(NC(=O)c2c(OC)cccc2OC)on1 | inactive | –
16 | Cc1ccccc1[N+](=O)[O-] | inactive | –
17 | Cc1ccc(O)c(C)c1 | inactive | –
18 | CC#Cc1cc(C)nc(Nc2ccccc2)n1 | inactive | –
19 | CCOC(=O)C(O)(c1ccc(Cl)cc1)c1ccc(Cl)cc1 | inactive | –
20 | COS(=O)(=O)OC | inactive | –

Row | SMILES | outcome | AC50
21 | CCC(C)c1cc([N+](=O)[O-])cc([N+](=O)[O-])c1O (stereo not given) | inactive | –
22 | ClC1=C(Cl)[C@]2(Cl)[C@@H]3[C@@H]4C[C@@H]([C@H]5O[C@@H]45)[C@@H]3[C@@]1(Cl)C2(Cl)Cl | inactive | –
23 | Cc1cc(O)ccc1Cl | inactive | –
24 | Cc1ccccc1CO[C@@H]1C[C@@]2(C(C)C)CC[C@]1(C)O2 | inactive | –
25 | C=CC(N)=O | inactive | –
26 | CCC(=O)O[C@H]1CC[C@H]2[C@@H]3CCC4=CC(=O)CC[C@]4(C)[C@H]3CC[C@]12C | inactive | –
27 | CCCCCCOC(=O)c1ccccc1C(=O)OCCCCCC | inactive | –
28 | Cc1cccc(C)c1N | inactive | –
29 | CC(C)C(=O)OCC(C)(C)C(OC(=O)C(C)C)C(C)C (stereo not given) | inactive | –
30 | ClC1=C(Cl)[C@]2(Cl)[C@@H]3[C@H]4C[C@H]([C@@H]5O[C@H]45)[C@@H]3[C@@]1(Cl)C2(Cl)Cl | inactive | –
31 | Cc1ccccc1O | inactive | –
32 | CCCN(CCC)N=O | inactive | –
33 | O=C(NC(=O)c1c(F)cccc1F)Nc1cc(Cl)c(OC(F)(F)C(F)F)c(Cl)c1 | inactive | –
34 | CCCCCCCCCC[N+](C)(C)CCCCCCCCCC | inactive | –
35 | ClC(Cl)=C(c1ccc(Cl)cc1)c1ccc(Cl)cc1 | inactive | –
36 | c1ccc(-c2ccccc2)cc1 | inactive | –
37 | C=CC(=O)NCNC(=O)C=C | inactive | –
38 | CCSC(=O)N(CC)C1CCCCC1 | inactive | –
39 | Clc1ccc(Cl)cc1 | inactive | –
40 | O=C(N[C@H]1CN2CCC1CC2)c1cc2ccoc2cn1 | inactive | –

Source: PubChem BioAssay (EPA / NIEHS)
